Measurements published in the supplement of paper PMC4166925.
± gives the standard deviation of the averaged measurements. In all, about 33,000 sequences were measured (“E-score (dimensionless, -0.5 to 0.5)”: median about -0.046, highest 2% from about 0.36 on). Shown is part of a subset that was picked to be rich in the highest values.

Test system: T1, SpTbr T-box DNA-binding domain (GST fusion)
T1 sequence: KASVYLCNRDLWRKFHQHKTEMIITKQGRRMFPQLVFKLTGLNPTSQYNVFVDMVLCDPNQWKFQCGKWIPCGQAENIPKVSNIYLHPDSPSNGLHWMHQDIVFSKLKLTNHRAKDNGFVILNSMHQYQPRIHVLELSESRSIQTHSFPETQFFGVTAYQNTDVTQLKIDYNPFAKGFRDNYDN
Assay: PBM E-score of 8-mer (E-score (dimensionless, -0.5 to 0.5)); Tbr is Tbrain of the sea star Patiria miniata (Pm) or the sea urchin Strongylocentrotus purpuratus (Sp); higher = stronger binding preference
Details: the construct has about 5 more residues each side
Protocol: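 Universal protein-binding microarray (Agilent AMADID 016060, 60-bp probes with a 35-bp variable region) incubated with 200 nM GST-fused Strongylocentrotus purpuratus Tbr T-box DNA-binding domain (residues 362-554) in PBS pH 7.5. Scored for every ungapped 8-mer (given with its reverse complement) as E-score (range -0.5 to 0.5; >0.45 counts as bound) and Z-score of median probe intensity. Two replicate arrays (datasets 1 and 2).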
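Also: protein at 200 nM in PBS on universal double-stranded arrays.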

Sequence	PBM E-score of 8-mer
ACTCGATG	-0.0556 ± 0.081
CGCGCGAA	0.408 ± 0.013
GCAGAAGA	-0.218 ± 0.017
ATAACACA	0.35 ± 0.028
GGTCGCAC	0.365 ± 0.046
ACTAAGCC	-0.223 ± 0.02
CTACCGTC	-0.191 ± 0.04
AACCTGCC	-0.0535 ± 0.017
AAGGTCAC	0.164 ± 0.036
ACACATCG	0.394 ± 0.014
TAGACCCA	-0.101 ± 0.067
GGGTGGCA	0.288 ± 0.014
TAACTACA	0.0924 ± 0.085
CTCTCACA	0.3477 ± 0.0025
TACCACGA	-0.00786 ± 0.00088
GCGACACC	0.432 ± 0.021
AGACTTTC	0.00343 ± 0.055
CTGCGATA	0.0968 ± 0.04
CAGTGAGA	0.157 ± 0.062
AACACTTC	0.407 ± 0.0093
GCGTGTAA	0.0697 ± 0.022
CCTGACAA	0.153 ± 0.0094
GACCTCTA	-0.234 ± 0.033
ACTCAAGC	-0.127 ± 0.023
GGTGCTAA	0.4658 ± 0.00059
AGCGAACC	0.0666 ± 0.08

Sequence	PBM E-score of 8-mer
GCGCGTCA	0.265 ± 0.028
CCTTTAAC	0.141 ± 0.02
CAGTGCTC	0.0319 ± 0.0026
AGGCTGGG	-0.179 ± 0.012
AGTTGACG	0.226 ± 0.0068
AGCCTACC	-0.245 ± 0.012
CTCACCGC	0.0406 ± 0.0049
ATCTCGGA	-0.276 ± 0.03
GCGCGCGC	0.0386 ± 0.035
AATGTGTG	0.4245 ± 0.0035
AAGTGTTA	0.451 ± 0.00073
CTCACATA	0.157 ± 0.034
ATACTTGC	0.0754 ± 0.026
CTCCACAA	0.136 ± 0.0093
ATGCCCGC	0.031 ± 0.012
AGCACTCA	0.079 ± 0.03
AGCACCGC	-0.0167 ± 0.064
ACAGGTTA	0.257 ± 0.043
GACACTGA	0.093 ± 0.019
CGGTGAGA	0.257 ± 0.012
AGTCGCAC	0.387 ± 0.0041
ACTCTCCG	-0.0225 ± 0.053
AGTTGCGG	0.126 ± 0.029
AGGTGGTA	0.405 ± 0.011
TAACACCA	0.43 ± 0.011
ACATAGGT	0.221 ± 0.02

Sequence	PBM E-score of 8-mer
GATCGCAA	0.2797 ± 0.00053
ATTTCACG	0.293 ± 0.04
AACACCGT	0.243 ± 0.091
GACACCTC	0.479 ± 0.009
ACGACACT	0.257 ± 0.0054
TCTTAACA	0.214 ± 0.041
AGGAAAAT	-0.182 ± 0.018
CCCGAGGG	-0.341 ± 0.026
AACTGTTA	0.284 ± 0.03
ATTACACC	0.358 ± 0.057
CGCAGCAC	0.0169 ± 0.017
ATACCTAT	-0.0845 ± 0.068
TGTGAAAA	0.394 ± 0.048
TGAGATAA	0.0687 ± 0.09
GCACCCGC	0.305 ± 0.035
ACTCGCGC	0.298 ± 0.038
AGAAGTGA	0.289 ± 0.014
CACCTCTC	0.421 ± 0.022
CTCGACAC	0.3634 ± 0.0018
ATCTCACG	0.29 ± 0.012
ACAGAACA	-0.0577 ± 0.043
AGGTGGAA	0.0503 ± 0.028
GGGTGAGA	0.424 ± 0.0073
CGTGTCAG	0.25651 ± 0.00017
ACTGTCAC	0.35403 ± 0.00029
ACGCCCAT	0.0516 ± 0.054

Sequence	PBM E-score of 8-mer
AGAATCGC	0.165 ± 0.045
GAACACCC	0.116 ± 0.0077
ACGTGTTC	0.1884 ± 0.00041
CATCGATA	-0.00022 ± 0.06
AGTTGGCC	-0.112 ± 0.0038
GGCGACAC	0.381 ± 0.0043
GAATCAGC	-0.196 ± 0.017
AACACCGC	0.299 ± 0.018
AGACACAT	0.229 ± 0.0028
ACAGGTGG	0.316 ± 0.026
AATGAGGA	-0.334 ± 0.058
GGTGTGTA	0.356 ± 0.008
CACACGGC	0.151 ± 0.069
GACACGTA	0.29 ± 0.0077
AGCACCCC	0.27 ± 0.036
GTAGGTGA	0.379 ± 0.023
ATCCTGCC	-0.182 ± 0.054
GTTCACAA	0.376 ± 0.02
AGTGTCAC	0.43943 ± 0.00026
CGGAAAAA	0.019 ± 0.025
CGTTGACC	0.0141 ± 0.0079
AGTAGCGC	0.224 ± 0.014
ACTCCGGA	-0.0213 ± 0.013
ACGAGGTC	-0.114 ± 0.018
GTGTTAGA	0.384 ± 0.0066
ATCAGGTC	-0.171 ± 0.075

Sequence	PBM E-score of 8-mer
CCACCTCA	0.172 ± 0.067
ATAGGAGC	-0.181 ± 0.022
ATTGCGAA	0.284 ± 0.041
CACCTGAC	0.374 ± 0.0049
ATTGACAG	0.102 ± 0.07
CCGTTCAC	0.367 ± 0.029
CCGGACGA	-0.223 ± 0.017
ACCTCACG	0.239 ± 0.005
ACTAACAG	0.1931 ± 0.00053
CACCTTCG	0.396 ± 0.017
CAGGTGGC	0.323 ± 0.0069
AAGGGGCA	-0.297 ± 0.042
CGTGATAA	0.27 ± 0.036
CAGAGAGA	-0.036 ± 0.025
ATGTGAGA	0.414 ± 0.018
GGCCGTAC	-0.249 ± 0.0084
GTTCAATA	-0.174 ± 0.0066
GTTTGACA	0.332 ± 0.036
ATTAAGAC	-0.0771 ± 0.015
ACACACCT	0.44741 ± 0.0002
GAAGGTGC	0.41 ± 0.019
CCTAACAA	0.161 ± 0.035
GGTGTCTA	0.292 ± 0.0045
CTGATGCA	0.0385 ± 0.021
CACTTCAC	0.39 ± 0.0097
TCCAATAA	-0.0798 ± 0.025

Sequence	PBM E-score of 8-mer
ATGTGTGC	0.299 ± 0.0091
ACACGTCT	0.342 ± 0.0038
CGGCCCTC	-0.119 ± 0.093
TGACACCA	0.419 ± 0.0076
TGCGAACA	0.419 ± 0.015
ATACAGAC	-0.0432 ± 0.019
AGCGAACA	0.078 ± 0.037
GATGCGAA	0.202 ± 0.066
CCATGCGC	-0.0395 ± 0.1
GGGTTAAA	-0.213 ± 0.063
CGCCAGCC	0.0479 ± 0.008
ACGTGACC	0.135 ± 0.082
GGCCACAC	0.3886 ± 0.00083
TGACCTCA	0.0321 ± 0.076
TAGTGTCA	0.395 ± 0.032
GCGAGATA	0.105 ± 0.0039
CGCGCTAA	0.338 ± 0.0063
GTCACCGA	0.0907 ± 0.0094
CCTTCACG	0.278 ± 0.019
ATCACCTC	0.387 ± 0.0097
CACTGGCG	0.162 ± 0.084
AGGGTGTC	0.401 ± 0.015
CTCTGACA	0.233 ± 0.019
ATATAGGC	-0.0504 ± 0.058
AACCTCAG	-0.244 ± 0.045
AACACCTA	0.4609 ± 0.0024

Sequence	PBM E-score of 8-mer
GATCGCTA	0.136 ± 0.022
ACTACTCC	-0.139 ± 0.024
CTAATAGC	0.0334 ± 0.069
CGGTGTCA	0.398 ± 0.02
AACTTAAT	-0.0641 ± 0.021
GCTAACAC	0.417 ± 0.0044
AAACACCG	0.155 ± 0.0066
ACACCTTA	0.46892 ± 0.00038
GAGGTGCA	0.338 ± 0.032
AGCGAGTC	0.0305 ± 0.044
CTTCTGCA	0.00227 ± 0.035
GACCTTCC	-0.00679 ± 0.036
AAGAGGTA	-0.272 ± 0.035
ATAGATGA	-0.0521 ± 0.016
CAACTCTA	-0.0379 ± 0.031
GTCGCGAA	0.372 ± 0.025
AAACCTCG	0.0284 ± 0.048
AGAGGTTC	-0.172 ± 0.065
CGGCGTGA	0.33 ± 0.047
CATCACAA	0.204 ± 0.042
CGTCCTGC	-0.234 ± 0.0096
ATATCCAT	-0.037 ± 0.059
AAGAGGTG	0.407 ± 0.0088
ACTGTTAA	0.261 ± 0.036
TATGTCAA	0.159 ± 0.0082
ACGTGGGC	-0.0975 ± 0.06

Sequence	PBM E-score of 8-mer
CCCTCACG	0.153 ± 0.063
CACACCCC	0.419 ± 0.025
CTTTTTCC	-0.132 ± 0.081
AGGATGAT	-0.095 ± 0.066
CATTCGCG	0.389 ± 0.0059
CGACACCA	0.387 ± 0.014
CCGAACGC	-0.0118 ± 0.08
CTGTCAAA	0.249 ± 0.057
CAGCAGAG	-0.0309 ± 0.05
CACACAAG	0.179 ± 0.038
AAGCGCGG	0.136 ± 0.063
CTGAAGCA	-0.141 ± 0.0054
ACAACACT	0.345 ± 0.0051
GTCATCTA	-0.0343 ± 0.015
AGTATCGC	0.185 ± 0.0083
AAGTCCCA	-0.0384 ± 0.044
ATCGCGCC	0.4021 ± 0.0011
AAGGTGAT	0.384 ± 0.023
AGTGGCAG	0.171 ± 0.033
AACACTTG	0.3953 ± 0.0019
CGGTGTCC	-0.0339 ± 0.0071
ACAAGAGG	-0.0502 ± 0.064
ACCTCCCT	0.00833 ± 0.034
CGTGAGCA	0.105 ± 0.039
AACGCCTG	0.292 ± 0.006
CAACACCA	0.37255 ± 7.8e-05

Sequence	PBM E-score of 8-mer
AAAGATCT	-0.1 ± 0.035
AGTGACAG	0.3301 ± 0.0022
AGGGTGCG	0.402 ± 0.01
ACCCCCTC	-0.0672 ± 0.037
AGGTGGTC	-0.117 ± 0.11
ATCTCTCA	0.171 ± 0.012
ACACCACC	0.365 ± 0.0069
CGAGGTCC	-0.207 ± 0.017
ATACTTGG	-0.22 ± 0.046
CGTTCGTA	-0.134 ± 0.018
GGGCGTAA	0.131 ± 0.047
CTTCACTA	0.0992 ± 0.0044
TAGGGCGA	-0.00769 ± 0.086
ACTCTTAT	-0.0294 ± 0.038
CAGAGCAG	-0.246 ± 0.033
AGTGCTAA	0.412 ± 0.015
ACGCTCAG	0.0449 ± 0.0089
AATGTGGC	0.219 ± 0.02
